60 molecules from the antibiotic and cytotoxicity screens of Wong et al. (2023) can be followed below.

Among all 39,000 compounds or so, about 1,500 (3.8%) were called active. Only a selection was taken, and actives are over-represented in it overall.

This assay relates to HSkMC (human skeletal muscle cells). Nature of the assay: cytotoxicity call (relative viability < 0.9). The following applies: 10 µM.
For the molecule `C[C@@H]1CN([C@@H](C)CO)C(=O)Cc2cc(NC(=O)CCC(F)(F)F)ccc2O[C@H]1CN(C)S(=O)(=O)c1ccccc1`, the cytotoxicity call is “inactive”.
As for `Cc1noc(C)c1S(=O)(=O)Nc1ccc2c(c1)CC(=O)N([C@@H](C)CO)C[C@H](C)[C@@H](CN(C)Cc1ccc(-c3ccccc3)cc1)O2`, the entry is “inactive”.
As for `CC(=O)N1Cc2cc(C(=O)NCc3cc(F)cc(F)c3)nc(-c3cccc(C4=CCCC4)c3)c2[C@H]1CCO`, the entry is “inactive”; as for `C[C@@H]1CCCCO[C@H](CN(C)CC2CC2)[C@@H](C)CN([C@H](C)CO)C(=O)c2cc(NC(=O)Nc3cccc4ccccc34)ccc2O1`, “inactive”; as for `CN1CCN(C(=O)[C@H]2[C@H](CO)[C@H]3Cn4c(ccc(C5=CCCC5)c4=O)[C@@H]2N3S(C)(=O)=O)CC1`, “inactive”.
To `C[C@H](CO)N1C[C@H](C)[C@@H](CN(C)S(=O)(=O)c2ccc(Cl)cc2)Oc2ccc(NC(=O)Cn3cnnn3)cc2CC1=O` belongs “inactive”.
In the case of `C[C@@H]1CN([C@H](C)CO)C(=O)c2cccc(NC(=O)Nc3ccccc3)c2O[C@H]1CN(C)Cc1ccc(-c2ccccc2)cc1`, the cytotoxicity call is “active”.
To `C[C@@H]1CN([C@@H](C)CO)C(=O)c2cc(N(C)C)ccc2O[C@H]1CN(C)S(C)(=O)=O` belongs “inactive”.
To `Cc1noc(C)c1NC(=O)Nc1ccc2c(c1)C(=O)N([C@@H](C)CO)C[C@H](C)[C@H](CN(C)C(=O)Nc1ccccc1)OCCCC[C@H](C)O2` belongs “inactive”; to `C[C@@H]1CN([C@H](C)CO)C(=O)c2cccc(NC(=O)Nc3cccc4ccccc34)c2O[C@@H]1CN(C)S(=O)(=O)c1ccc(Cl)cc1`, “active”.
As for `C[C@@H]1CCCCO[C@H](CN(C)Cc2ccc(C(=O)O)cc2)[C@@H](C)CN([C@H](C)CO)C(=O)c2cc(NC(=O)Nc3ccc4c(c3)OCO4)ccc2O1`, the entry is “inactive”.
For `O=C(C[C@@H]1CC=CCC[C@@H](Cc2ccc(F)cc2)C(=O)OC[C@H](Cc2ccccc2)NC1=O)NCCO`, the cytotoxicity call was “inactive”.
As for `CN1C(=O)c2cc(NC(=O)C3CCOCC3)ccc2OC[C@@H]2O[C@H](CC(=O)NCc3ccccc3F)CC[C@H]21`, the entry is “inactive”; as for `CCNC(=O)C[C@@H]1C=C[C@@H](NC(=O)C2CC2)[C@@H](CO)O1`, “inactive”; as for `C1CCC(C(C[C@H]2CCCCN2)C2CCCCC2)CC1`, “inactive”.
Regarding `C[C@@H]1CN([C@H](C)CO)C(=O)c2cc(NC(=O)Nc3cccc4ccccc34)ccc2O[C@H]1CN(C)Cc1ccc(C(F)(F)F)cc1`, the cytotoxicity call was “inactive”.
With `COc1ccc(NC(=O)Nc2ccc3c(c2)C(=O)N([C@@H](C)CO)C[C@H](C)[C@H](CN(C)Cc2ccc4c(c2)OCO4)OCCCC[C@H](C)O3)cc1`, the cytotoxicity call is “active”.
As for `C[C@@H]1CCCCO[C@@H](CN(C)Cc2ccc3c(c2)OCO3)[C@@H](C)CN([C@@H](C)CO)C(=O)c2cc(NC(=O)Nc3ccc4c(c3)OCO4)ccc2O1`, the entry is “inactive”; as for `O=C(C[C@@H]1CC[C@H]2[C@@H](COC[C@H](O)CN2C(=O)Nc2cc(Cl)cc(Cl)c2)O1)N1CCOCC1`, “inactive”; as for `COc1ccc(CN(C)C[C@@H]2OCCCC[C@H](C)Oc3ccc(NC(=O)C4CCCCC4)cc3C(=O)N([C@@H](C)CO)C[C@H]2C)cc1`, “inactive”.
To `O=C(C[C@H]1C[C@@H]2c3cc(NC(=O)c4cccnc4)ccc3O[C@@H]2[C@H](CO)O1)NCc1cc(F)ccc1F` belongs “inactive”.
Turning to `C[C@H](CO)N1C[C@H](C)[C@H](CN(C)C(=O)NC2CCCCC2)Oc2c(NC(=O)Nc3ccc(C(F)(F)F)cc3)cccc2C1=O`, the cytotoxicity call is “inactive”.
To `NCC[C@H]1CC[C@@H](NC(=O)C2CC2)[C@@H](CO)O1` belongs “inactive”; to `COc1ccc(NC(=O)Nc2cccc3c2O[C@H](CN(C)C(=O)Nc2cccc4ccccc24)[C@H](C)CN([C@H](C)CO)C3=O)cc1`, “inactive”.
To `CC(=O)Nc1ccc(S(=O)(=O)CCO)cc1` belongs “inactive”; to `C[C@H]1CN([C@@H](C)CO)C(=O)Cc2cc(NC(=O)CCCCCC(=O)Nc3ccccc3N)ccc2O[C@H]1CN(C)S(C)(=O)=O`, “inactive”; to `CC(C)(C)C(=O)OCOP(=O)(OCOC(=O)C(C)(C)C)C(C)(Oc1ccc(O)cc1)P(=O)(OCOC(=O)C(C)(C)C)OCOC(=O)C(C)(C)C`, “inactive”.
On to `C[C@@H]1CN([C@@H](C)CO)C(=O)c2cc(NC(=O)NC3CCCCC3)ccc2O[C@@H](C)CCCCO[C@H]1CN(C)Cc1ccc(Cl)c(Cl)c1`, for which the cytotoxicity call was “inactive”.
With `C[C@H](CO)N1C[C@H](C)[C@H](CN(C)Cc2ccc(Oc3ccccc3)cc2)Oc2ccc(NC(=O)Nc3ccc(C(F)(F)F)cc3)cc2C1=O`, the cytotoxicity call is “active”.
To `C[C@@H]1CN([C@@H](C)CO)C(=O)c2cccc(NC(=O)Nc3ccc4c(c3)OCO4)c2O[C@H]1CN(C)S(C)(=O)=O` belongs “inactive”; to `COc1ccc(S(=O)(=O)Nc2ccc3c(c2)C(=O)N([C@@H](C)CO)C[C@H](C)[C@H](CN(C)Cc2ccc(C(=O)O)cc2)OCCCC[C@H](C)O3)cc1`, “inactive”; to `NC(=O)c1ncn([C@@H]2O[C@H](CO)[C@@H](O)[C@H]2O)n1`, “inactive”.
`C[C@@H]1CN([C@H](C)CO)C(=O)c2cccc(NC(=O)C3CCCCC3)c2O[C@H]1CN(C)Cc1ccc(Oc2ccccc2)cc1`: the cytotoxicity call is “inactive”.
As for `COc1ccc(NC(=O)Nc2ccc3c(c2)C(=O)N([C@H](C)CO)C[C@H](C)[C@H](CN(C)S(=O)(=O)c2cn(C)cn2)O3)cc1`, the entry is “inactive”; as for `Brc1ccc2nc(N3CCCN(Cc4ccccc4)CC3)nc(NC3CCN(Cc4ccccc4)CC3)c2c1`, “active”.
With `Cn1cnc(CCNC(=O)C[C@@H]2CC[C@H]3[C@@H](COC[C@@H](O)CN3C(=O)Nc3ccc(Cl)cc3)O2)c1`, the cytotoxicity call was “inactive”.
To `C[C@H](CO)N1C[C@H](C)[C@@H](CN(C)Cc2ccc3c(c2)OCO3)Oc2cc(C#CCN(C)C)ccc2S1(=O)=O` belongs “inactive”.
`C[C@H]1CN([C@@H](C)CO)C(=O)Cc2cc(NC(=O)Cc3cn(C)c4ccccc34)ccc2O[C@H]1CN(C)C(=O)Nc1cccc2ccccc12`: the cytotoxicity call is “inactive”.
In the case of `C[C@H](CO)N1C[C@H](C)[C@H](CN(C)C(=O)c2ccccc2)OCCCC[C@H](C)Oc2ccc(NC(=O)NC3CCCCC3)cc2C1=O`, the cytotoxicity call is “inactive”.
As for `CN1C(=O)c2cc(NS(=O)(=O)c3cccc(F)c3)ccc2OC[C@H]2O[C@H](CC(=O)NCCN3CCCCC3)CC[C@@H]21`, the entry is “inactive”; as for `COc1ccc(C#Cc2ccc3c(c2)[C@]2(C(=O)N3)[C@H](c3ccccc3OCCO)N3[C@H](c4ccccc4)[C@H](c4ccccc4)OC(=O)[C@H]3[C@@H]2C(=O)NC[C@H](O)c2ccccc2)cc1`, “inactive”; as for `COc1cccc(S(=O)(=O)N(C)C[C@@H]2Oc3ncc(C#CCN(C)C)cc3C(=O)N([C@@H](C)CO)C[C@@H]2C)c1`, “inactive”.
To `CC1(C)C(=O)C=CC2(C)C1CC(=O)C1(C)C2CCC2(C)C(c3ccoc3)OC(=O)C3OC321` (stereo not given) belongs “inactive”; to `CO[C@H]1CN(C)C(=O)c2ccc(NS(C)(=O)=O)cc2OC[C@@H](C)N(C(=O)C2CCCCC2)C[C@H]1C`, “inactive”; to `C[C@H]1CCCCO[C@H](CN(C)C(=O)Nc2ccc(C(F)(F)F)cc2)[C@@H](C)CN([C@@H](C)CO)C(=O)c2cc(NS(=O)(=O)c3ccc(F)cc3)ccc2O1`, “active”.
Turning to `C[C@H]1CN([C@@H](C)CO)C(=O)Cc2cc(NC(=O)Nc3ccccc3)ccc2O[C@H]1CN(C)Cc1ccc(Cl)c(Cl)c1`, the cytotoxicity call is “active”.
For `COC[C@H]1CN(C)N=C(C2CC2)O1`, the cytotoxicity call was “inactive”.
To `COc1ccc2c3c(n(c2c1)C)[C@H](CO)N(C[C@]13CN(C1)C(=O)CN1CCOCC1)C(=O)Nc1ccc(cc1)F` belongs “inactive”; to `COc1ccc(-c2cnc3c(c2)C(=O)N([C@@H](C)CO)C[C@H](C)[C@H](CN(C)C(=O)Cc2ccccn2)O3)cc1`, “inactive”; to `COc1ccc(NC(=O)Nc2cccc3c2O[C@H](CN(C)Cc2ccc(-c4ccccc4)cc2)[C@H](C)CN([C@H](C)CO)C3=O)cc1`, “active”.
For `C[C@H](CO)N1C[C@H](C)[C@@H](CN(C)S(=O)(=O)c2ccc(Oc3ccccc3)nc2)OCc2cn(nn2)CCCC1=O`, the cytotoxicity call was “inactive”.
To `COc1ccc(S(=O)(=O)Nc2ccc3c(c2)CC(=O)N([C@H](C)CO)C[C@H](C)[C@@H](CN(C)Cc2ccc(-c4ccccc4)cc2)O3)cc1` belongs “inactive”; to `Cc1cc(C(=O)Nc2cccc3c2O[C@H](CN(C)Cc2ccc(Oc4ccccc4)cc2)[C@@H](C)CN([C@@H](C)CO)C3=O)n(C)n1`, “inactive”; to `C[C@@H]1CCCCO[C@H](CN(C)C(=O)Nc2ccc3c(c2)OCO3)[C@H](C)CN([C@H](C)CO)C(=O)c2cc(NS(=O)(=O)c3cccs3)ccc2O1`, “inactive”.
As for `C[C@H]1CN([C@@H](C)CO)C(=O)c2cc(NC(=O)NC3CCCCC3)ccc2O[C@H]1CN(C)Cc1ccc(-c2ccccc2)cc1`, the entry is “inactive”; as for `Cc1ccc(S(=O)(=O)Nc2ccc3c(c2)C(=O)N([C@@H](C)CO)C[C@@H](C)[C@@H](CN(C)Cc2ccc(Cl)c(Cl)c2)OCCCC[C@@H](C)O3)cc1`, “active”; as for `CC(C)(N)C(=O)N[C@H](COCc1ccccc1)C(=O)N1CCC2(CC1)CN(S(C)(=O)=O)c1ccccc12`, “active”.
To `C[C@H]1CCCCO[C@H](CN(C)C(=O)Cc2ccccc2)[C@@H](C)CN([C@@H](C)CO)C(=O)c2cc(NC(=O)Nc3ccccc3)ccc2O1` belongs “inactive”; to `Cn1nnc2c1CCN(C(=O)CS(C)(=O)=O)[C@@H]2COCC1CC1`, “inactive”.
On to `O=C(C[C@@H]1CC[C@H]2[C@@H](COC[C@@H](O)CN2C(=O)c2ccc3c(c2)OCO3)O1)NCCN1CCCCC1`, for which the cytotoxicity call was “inactive”.
